High-throughput results deposited in PubChem by National Center for Advancing Translational Sciences (NCATS).
D3 antag: antagonists of human D3 dopamine receptor; P35462; D3R cells, DiscoveRx beta-arrestin luminescence, antagonist mode; stronger effect = lower value; max response, negative = inhibition, %; actives 2.5% (n = 360,000); in the data active means max response below about -50%; inconclusive means no clear call, values can overlap the other calls; further: on the % scale 0 is the no-effect control and ±100 the full control effect
Target sequence (P35462 whole entry, looked up): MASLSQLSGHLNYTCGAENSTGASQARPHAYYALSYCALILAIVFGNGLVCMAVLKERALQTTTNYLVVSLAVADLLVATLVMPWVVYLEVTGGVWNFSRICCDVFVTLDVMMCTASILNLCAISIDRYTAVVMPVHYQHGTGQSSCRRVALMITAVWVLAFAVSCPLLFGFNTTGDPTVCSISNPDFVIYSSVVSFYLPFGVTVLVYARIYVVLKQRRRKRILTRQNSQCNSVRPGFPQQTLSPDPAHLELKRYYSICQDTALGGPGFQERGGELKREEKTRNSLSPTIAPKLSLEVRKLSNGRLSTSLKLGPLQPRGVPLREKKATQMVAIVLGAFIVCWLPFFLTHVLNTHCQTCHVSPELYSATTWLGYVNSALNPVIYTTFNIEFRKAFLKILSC
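Cells expressing the human receptor were seeded at 1500 cells/well, incubated overnight at 37 degrees C in 5% CO2, then exposed to library compounds with dopamine controls for 90 minutes at 37 degrees C before luminescent detection.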
D1 ag: agonists of human D1 dopamine receptor; P21728; HEK293 T-REx D1 cells, calcium flux, agonist mode; actives 1% (n = 360,000); activation, % at 2 µM; in the data active means activation above about 30%; further: 0% is about no effect
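Tetracycline-induced HEK293 TREx D1 cells, force-coupled to calcium signalling, were dye-loaded with a no-wash calcium kit. Compound was pin-added after a 10 s baseline. Fluorescence was read kinetically at 1 cycle/s for 180 s, with calcium rises flagged as agonism.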
DRD3 agonist: agonists of human D3 dopamine receptor; P35462; D3R DiscoveRx beta-arrestin cells, luminescence, 90 min; max activation, %; actives 0.58% (n = 410,000); AID 652048; in the data active means max activation above about 30%; further: 0% is about no effect
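Agonist mode: compounds and dopamine controls were applied to plated cells for 90 min at 37 degrees C after an overnight attachment at 1500 cells/well. Luminescent read-out followed 30 - 60 minutes at room temperature with DiscoveRx detection reagent.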
D1 PAM: human D1 dopamine receptor positive modulation; AID 504651; potentiation, % at 10 µM; HEK293 TREx D1 cells, calcium flux, dopamine EC20 potentiation; P21728; actives 0.036% (n = 360,000); in the data active means potentiation above about 30%; further: 0% is about no effect
D1 antag: human D1 dopamine receptor antagonism | HEK293 TREx D1 cells, calcium flux, dopamine EC80; stronger effect = lower value | activity change, negative = inhibition, % at 10 µM | P21728 | actives 3.2% (n = 360,000); in the data active means activity change below about -30%; further: on the % scale 0 is the no-effect control and ±100 the full control effect
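Tetracycline-induced HEK293 T-REx cells with force-coupled D1 receptor were loaded with a no-wash calcium dye. Compound was added after a 10 s baseline and read kinetically for 180 s; EC80 dopamine was then added and calcium flux followed another 180 s.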
* hit, by the source's call; ? = inconclusive; . = no result given. Sampled rows, rich in hits. Any-hit rate of the full collection: about 6.1%.

SMILES | D3 antag | D1 ag | DRD3 agonist | D1 PAM | D1 antag
CCOC(=O)c1c(NC(=O)Cn2nnc3ccccc32)sc2c1CCC(C)C2 (stereo unspecified) | -8 | 5 | 33* | -3 | 7
COCc1[nH][nH]c(=O)c1C=Nc1ccc(Cl)cc1 | -2 | -1 | -5 | 0 | -2
O=c1[nH]c(=O)n(Cc2ccco2)c2c1C(C(F)(F)F)(C(F)(F)F)N=C(c1ccc(F)cc1)N2 | 48 | 37* | 56* | -3 | .
CCOc1cc(C(=O)NCCc2csc(-c3ccc(C)cc3)n2)cc(OCC)c1OCC | . | 2 | -8 | -5 | -19
COC(=O)Cc1ccc(NC(=O)c2ccc3c(c2)C(=O)N(CC2CCCO2)C3=O)cc1 (stereo unspecified) | 14 | 8 | 29 | -9 | -3
O=[N+]([O-])c1ccc(NNC(=S)Nc2ccccc2)cc1 | -93* | 2 | -2 | -7 | -3
Cc1nn(-c2ccc(N3CCCC3)nn2)c(C)c1CCC(=O)Nc1ccc(F)cc1F | . | -1 | 5 | -6 | -12
CCCCn1nnnc1C(c1ccccc1)N1CCCN(Cc2ccc(F)cc2)CC1 (stereo unspecified) | -69* | . | -13 | . | .
Cc1sc2ncn(CC(=O)NCCCN3CC(C)CC(C)C3)c(=O)c2c1S(=O)(=O)N1CC(C)CC(C)C1 (stereo unspecified) | -90* | 2 | -28 | 9 | 0
CCc1nc2c(OCc3ccccc3C)cccn2c1N(C)C(=O)C(C)C | -78* | . | -19 | . | .
CN(C)CCOCCSc1ccc(Cl)cc1 | -86* | 10 | -28 | 4 | -25
COc1ccc(C(CNC(=O)c2oc3ccc(OC)cc3c2C)N2CCCC2)cc1 (stereo unspecified) | -19 | 10 | -28 | -6 | -6
CSc1ccc(CCNC(=O)CCc2c(C)nc3c4cccnc4nn3c2C)cc1 | . | -2 | -14 | 0 | -2
CCCCN1CCc2c1nc1ccc(Br)cc1c2N | -84* | 4 | -39 | 0 | 4
O=C(COC(=O)Cc1ccc(Cl)cc1)NCc1cccs1 | -8 | . | -1 | . | .
CCOc1ccccc1-n1nnnc1SCC(=O)N(C)C1CCS(=O)(=O)C1 (stereo unspecified) | -19 | . | -1 | . | .
Cc1nc2ccc(S(=O)(=O)NC(CC(C)C)C(=O)NCc3ccc(Cl)cc3)cc2s1 (stereo unspecified) | . | -1 | 5 | 0 | -1
COc1ccccc1N1C(C)=CC(=C(C#N)c2nc3ccccc3s2)C=C1C | -21 | 191* | -1 | 11 | -24
O=C(Nc1ccc(O)cc1)N1CCOCC1 | -4 | 5 | 3 | -2 | -39*
O=C(NCCCCc1ccccc1)C1CC(c2ccccc2C(F)(F)F)=NO1 (stereo unspecified) | 11 | 12 | 5 | -1 | -6
CCc1ccccc1NC(=O)C(=O)c1cc(C)n(-c2ccccc2F)c1C | . | 2 | -16 | -2 | -8
Cc1ccc(C)c(CN2C(=O)c3ccccc3S(=O)(=O)c3ccc(C(=O)N4CCN(c5ccccc5F)CC4)cc32)c1 | . | 2 | 8 | -1 | -15
Cc1nnc(SCc2cc([N+](=O)[O-])cc3c2OCOC3)n(N)c1=O | 9 | 2 | 4 | -6 | -42*
Cc1nn2c(=O)cc(COC(=O)c3ccccc3NC(=O)C(C)C)nc2s1 | . | 1 | 5 | 1 | 4
O=c1[nH]cnc2ccc([N+](=O)[O-])cc12 | -9 | 2 | 1 | -8 | 6
SMILES | D3 antag | D1 ag | DRD3 agonist | D1 PAM | D1 antag
CC1=C(c2ccc(C)cc2)S(=O)(=O)N(Cc2ccc(C(=O)Nc3ccc(C)c(F)c3)cc2)C1=O | . | 11 | -11 | -6 | -10
CSc1cccc(N2C(=O)N(Cc3ccc([N+](=O)[O-])cc3)c3ccccc3S2(=O)=O)c1 | . | 5 | -2 | -5 | -23
COc1ccc(Cn2c(=O)c3oc4ccccc4c3n(Cc3cccc(C(F)(F)F)c3)c2=O)cc1 | . | 4 | -7 | -4 | 7
CN1CCN(c2ccc(NC(=O)c3ccco3)cc2Cl)CC1 | -5 | 2 | -4 | -2 | -38*
CCOC(=O)c1cc(C#N)c(SC)nc1-c1ccccc1 | -6 | 9 | 0 | -3 | -44*
COc1ccc(-c2ccc(CNc3ccc4[nH]c(=O)[nH]c4c3)o2)cc1Cl | . | 7 | 8 | -2 | -52*
O=C(c1cccc(S(=O)(=O)Nc2ccc(F)cc2)c1)N1CCCC1 | 0 | 1 | 0 | -4 | 5
CCc1sc(-c2c(C#N)c(N)nc3c2CCCCCC3)cc1[N+](=O)[O-] | 16 | 73* | -3 | 20 | 22
Cc1ccc(Cn2c(CCNc3nc(-c4ccc(C)cc4)cs3)nc3cc(C(=O)NCCCO)ccc32)cc1 | 6 | . | 31* | . | .
Cc1nc2c(o1)CCc1ccccc1C2N1CCN(C)CC1 (stereo unspecified) | -54* | 5 | -13 | -3 | -3
O=C(Nc1ccc(-c2nc3c(ccc4ccccc43)o2)cc1)c1ccco1 | 59 | 1 | 46* | -3 | -7
OC1(c2cccc(C(F)(F)F)c2)CCN(c2ncnc3c2[nH]c2ccc(F)cc23)CC1 | -25 | 2 | 40* | -5 | -7
O=C(COC(=O)CSc1ccc([N+](=O)[O-])cc1)NCc1cccs1 | -11 | 7 | -1 | -5 | -55*
CCOC(=O)c1ccc(OCC2c3cc(OC)c(OC)cc3CCN2C(=O)Cc2ccc(F)cc2)cc1 (stereo unspecified) | . | 5 | 1 | -2 | 13
CCc1ccc(NCc2cccn2-c2nnc(N3CCCCCC3)s2)cc1 | . | 0 | -5 | 2 | -31*
Cc1ccc(C)c2nc3sc(C(=O)N4CCCc5ccccc54)c(N)c3cc12 | -54* | . | -19 | . | .
O=C(CCCn1c(=O)c2cccn2c2ccccc21)Nc1cc(C(F)(F)F)ccc1Cl | . | 0 | 3 | -2 | -5
O=C(c1ccc(CN2CCc3ccccc3C2)cc1)N1CCN(c2ccccc2)CC1 | -62* | 4 | 0 | 1 | -22
CCOc1ccc(-n2nc3ccc(NC(=O)c4ccc(-c5cccc(Cl)c5)o4)cc3n2)cc1 | . | 6 | -5 | -1 | 11
CC[C@@H]1C=C(C)C[C@H](C)C[C@H](OC)[C@H]2O[C@@](O)(C(=O)C(=O)N3CCCC[C@H]3C(=O)O[C@H](/C(C)=C/[C@@H]3CC[C@@H](O)[C@H](OC)C3)[C@H](C)[C@@H](O)CC1=O)[C@H](C)C[C@@H]2OC | . | 32* | . | -1 | -4
CCCN1C(=O)S/C(=C/c2ccc(N3CCOCC3)o2)C1=O | -13 | 103* | 8 | 11 | -21
Cc1ccc(NC(=S)NCCc2ccccc2)c(C)c1 | 2 | 4 | 5 | 2 | 3
Fc1ccc(CCn2c(Cn3c(-c4cnccn4)nc4ccccc43)nc3ccccc32)cc1 | -59* | . | -14 | . | .
CCOc1ccccc1CNC(=O)c1ccc(CS(=O)Cc2cccc(Cl)c2)o1 (stereo unspecified) | . | 1 | 11 | 0 | -1
O=C(Nc1ccccc1)c1nnsc1S(=O)c1ccc(Cl)cc1 (stereo unspecified) | -59* | 2 | -23 | -4 | -41*
